According to PubChem BioAssay (NCI):
This is part of a sample that, as a whole, favours compounds with a hit. Of some 83,000 tested, about 20% had one in any assay.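 Testing used 96-well plates and a 48-hour single-concentration exposure. Example: -40 means 40% of the starting cells died.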 Calls of active or inactive are those of the source. Rule for the calls: active = growth percent below 10; inactive = the rest.

Legend:
Assay in all cases: NCI-60 one-dose screen, 48 h (100 = growth as untreated, 0 = no growth, -100 = all killed)
SK-MEL-2 melanoma = system: SK-MEL-2 melanoma
EKVX NSCLC = system: EKVX NSCLC
SN12C renal = system: SN12C renal
UO-31 renal = system: UO-31 renal
TK-10 renal = system: TK-10 renal
ACHN renal = system: ACHN renal
CAKI-1 renal = system: CAKI-1 renal
A498 renal = system: A498 renal
CCRF-CEM leukemia = system: CCRF-CEM leukemia
MOLT-4 leukemia = conditions: 10 µM unless noted

Measured: growth

FC(F)(F)c1cc2c(Cl)ncnc2n1CCN1CCOCC1
active: UO-31 renal; 10 µM unless noted -92.7% | ACHN renal; 10 µM unless noted -45.4%
inactive: SK-MEL-2 melanoma; 10 µM unless noted 47.7% | EKVX NSCLC; 10 µM unless noted 92.8% | SN12C renal; 10 µM unless noted 75.6% | TK-10 renal; 10 µM unless noted 102% | CAKI-1 renal; 10 µM unless noted 75% | A498 renal; 10 µM unless noted 116% | CCRF-CEM leukemia; 10 µM unless noted 36.6% | MOLT-4 leukemia 20.2%

COc1cc(CNC(=O)C[C@H](C)CCC=C(C)C)ccc1OCc1cn(-c2cccc(C(F)(F)F)c2)nn1
inactive: SK-MEL-2 melanoma; 10 µM unless noted 111% | EKVX NSCLC; 10 µM unless noted 92.1% | SN12C renal; 10 µM unless noted 27.1% | UO-31 renal; 10 µM unless noted 75.7% | TK-10 renal; 10 µM unless noted 102% | ACHN renal; 10 µM unless noted 77.6% | CAKI-1 renal; 10 µM unless noted 73.6% | A498 renal; 10 µM unless noted 91% | CCRF-CEM leukemia; 10 µM unless noted 97.1% | MOLT-4 leukemia 84.8%

COc1ccc(N=Nc2c(N)nn3c(N)c(C#N)c(-c4ccc(F)cc4)nc23)cc1
inactive: SK-MEL-2 melanoma; 10 µM unless noted 110% | EKVX NSCLC; 10 µM unless noted 72.6% | SN12C renal; 10 µM unless noted 61.3% | UO-31 renal; 10 µM unless noted 50.6% | TK-10 renal; 10 µM unless noted 66.7% | ACHN renal; 10 µM unless noted 53.5% | CAKI-1 renal; 10 µM unless noted 58.6% | A498 renal; 10 µM unless noted 155% | CCRF-CEM leukemia; 10 µM unless noted 86.7% | MOLT-4 leukemia 77.6%

CN(C)c1nc(NCCNS(=O)(=O)c2ccc(C3=Nc4c(N)nc(N)nc4NC(c4ccc(C(F)(F)F)cc4)C3)cc2)nc(N2CCOCC2)n1 (stereo not drawn)
inactive: SK-MEL-2 melanoma; 10 µM unless noted 21.8% | EKVX NSCLC; 10 µM unless noted 38.3% | SN12C renal; 10 µM unless noted 48.1% | UO-31 renal; 10 µM unless noted 74.1% | TK-10 renal; 10 µM unless noted 68.9% | ACHN renal; 10 µM unless noted 77.3% | CAKI-1 renal; 10 µM unless noted 37.1% | A498 renal; 10 µM unless noted 94.8% | CCRF-CEM leukemia; 10 µM unless noted 21.8%
active: MOLT-4 leukemia -5.12%

CC/C(=C(\c1ccc(O)cc1)c1ccc(OCCNC)cc1)c1ccccc1
inactive: SK-MEL-2 melanoma; 1 µM 95.1% | SK-MEL-2 melanoma; 10 µM 98.7% | EKVX NSCLC; 1 µM 98.9% | EKVX NSCLC; 10 µM 96.4% | SN12C renal; 1 µM 101% | SN12C renal; 10 µM 73.8% | UO-31 renal; 1 µM 90.2% | UO-31 renal; 10 µM 62.7% | TK-10 renal; 1 µM 91.2% | TK-10 renal; 10 µM 94.5% | ACHN renal; 1 µM 98.4% | ACHN renal; 10 µM 90.4% | CAKI-1 renal; 1 µM 98.9% | CAKI-1 renal; 10 µM 85.3% | A498 renal; 1 µM 104% | A498 renal; 10 µM 91.2% | CCRF-CEM leukemia; 1 µM 89.9% | CCRF-CEM leukemia; 10 µM 92.6%

COc1ccc(N=Nc2c(N)nn3c(N)c(C#N)c(-c4ccccc4)nc23)cc1
inactive: SK-MEL-2 melanoma; 10 µM unless noted 97.6% | EKVX NSCLC; 10 µM unless noted 38.9% | SN12C renal; 10 µM unless noted 40.8% | UO-31 renal; 10 µM unless noted 28.4% | TK-10 renal; 10 µM unless noted 57.4% | ACHN renal; 10 µM unless noted 25.7% | CAKI-1 renal; 10 µM unless noted 15.9% | A498 renal; 10 µM unless noted 113% | CCRF-CEM leukemia; 10 µM unless noted 72.7% | MOLT-4 leukemia 72.8%

N#Cc1ccc(C(=O)CSc2nc3c(c(Nc4ccc(S(N)(=O)=O)cc4)n2)CCC3)cc1
inactive: SK-MEL-2 melanoma; 10 µM unless noted 87.4% | EKVX NSCLC; 10 µM unless noted 49.8% | SN12C renal; 10 µM unless noted 35.3% | UO-31 renal; 10 µM unless noted 66.8% | TK-10 renal; 10 µM unless noted 55.2% | ACHN renal; 10 µM unless noted 10.9% | CAKI-1 renal; 10 µM unless noted 39.1% | A498 renal; 10 µM unless noted 137% | CCRF-CEM leukemia; 10 µM unless noted 81.1% | MOLT-4 leukemia 73.3%

COc1cc(/C=N/NC(=O)c2ccc(OCc3nc4ccc(C)cc4[nH]3)cc2)cc(OC)c1OC
inactive: SK-MEL-2 melanoma; 10 µM unless noted 68.1% | EKVX NSCLC; 10 µM unless noted 72.4% | SN12C renal; 10 µM unless noted 56.4% | UO-31 renal; 10 µM unless noted 66.2% | TK-10 renal; 10 µM unless noted 83.2% | ACHN renal; 10 µM unless noted 69.6% | CAKI-1 renal; 10 µM unless noted 50.5% | A498 renal; 10 µM unless noted 116%
active: CCRF-CEM leukemia; 10 µM unless noted 7.65% | MOLT-4 leukemia 4.5%

NC(=Nc1ccc(OCCCCCCCCn2cnnn2)cc1)c1ccccc1
inactive: SK-MEL-2 melanoma; 10 µM unless noted 21% | EKVX NSCLC; 10 µM unless noted 40% | SN12C renal; 10 µM unless noted 27% | UO-31 renal; 10 µM unless noted 41.6% | TK-10 renal; 10 µM unless noted 64.8% | ACHN renal; 10 µM unless noted 32.3% | CAKI-1 renal; 10 µM unless noted 35.2% | A498 renal; 10 µM unless noted 114% | CCRF-CEM leukemia; 10 µM unless noted 19.6% | MOLT-4 leukemia 20.9%

O=C1/C(=C/C=C/c2ccco2)SC(=S)N1CC(=S)C1C=CS(=O)(=O)C1 (stereo not drawn)
inactive: SK-MEL-2 melanoma; 10 µM unless noted 88.1% | EKVX NSCLC; 10 µM unless noted 94% | SN12C renal; 10 µM unless noted 81.2% | UO-31 renal; 10 µM unless noted 84.1% | TK-10 renal; 10 µM unless noted 126% | ACHN renal; 10 µM unless noted 100% | CAKI-1 renal; 10 µM unless noted 107% | A498 renal; 10 µM unless noted 141% | CCRF-CEM leukemia; 10 µM unless noted 45.9% | MOLT-4 leukemia 68.8%

COc1ccc(NC(=O)Cn2c(/C=C/c3ccc([N+](=O)[O-])cc3)nc3ccccc3c2=O)cc1
inactive: SK-MEL-2 melanoma; 10 µM unless noted 78.9% | EKVX NSCLC; 10 µM unless noted 74.4% | SN12C renal; 10 µM unless noted 62.3% | UO-31 renal; 10 µM unless noted 22.9% | TK-10 renal; 10 µM unless noted 25.5% | ACHN renal; 10 µM unless noted 51.9% | CAKI-1 renal; 10 µM unless noted 63.2% | A498 renal; 10 µM unless noted 85.8% | CCRF-CEM leukemia; 10 µM unless noted 103% | MOLT-4 leukemia 114%

COc1c(F)ccc(C(=O)Nc2ccc3nc(NC(=O)C4CCCN(S(=O)(=O)c5ccc(C(C)(C)C)cc5)C4)sc3c2)c1F (stereo not drawn)
inactive: SK-MEL-2 melanoma; 10 µM unless noted 71.3% | EKVX NSCLC; 10 µM unless noted 59% | SN12C renal; 10 µM unless noted 57% | UO-31 renal; 10 µM unless noted 44.3% | TK-10 renal; 10 µM unless noted 93.6% | ACHN renal; 10 µM unless noted 63.4% | CAKI-1 renal; 10 µM unless noted 69.3% | A498 renal; 10 µM unless noted 84.7% | CCRF-CEM leukemia; 10 µM unless noted 57.9% | MOLT-4 leukemia 29.7%
